Measurements as given in the supplement of paper PMC10849652.
About 8,800 targets were measured; listed, in parts, are those with a hit and a random draw of the rest. About 0.5% of all pairs of compound and target were hits.

Columns and labels:
Test in all cases: log2 fold change, soluble protein after heating vs DMSO (PISA); higher = thermal stabilisation; K562 lysate, 10 uM; active = over 0.2 and 3.5 SD of the protein, either way, in both replicates (recomputed)
erlotinib = compound: C#Cc1cccc(Nc2ncnc3cc(OCCOC)c(OCCOC)cc23)c1 [erlotinib]
Procedure, shortened: (§1)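 A 30 min treatment with 10 μM compound was applied to crude K562 extract at 1 mg/mL protein in PBS pH 7.4 with 1 mM MgCl2. Heating for 3 min spanned 48°C-58°C, after which aliquots were pooled, adjusted to 0.5% NP-40 at 4°C and spun at 21,000xg for 90 min. TMTpro 16plex LC-MS/MS of the supernatant, with channel sums equalised, gave values recorded as log-two fold change in thermal stability against solvent controls, from duplicates.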

[1] = compound: C/C(=N\NC(=O)C1=CC(=CC=C1)S(=O)(=O)N2CCOCC2)/C3=C(C=CC(=C3)Cl)O
Procedure, shortened: as §1

[2] = compound: C1=CC(=CC=C1C2=NC3=C(N2)C=C(C=C3)C(=O)N)OC4=CC=C(C=C4)Cl
Procedure, shortened: as §1

[3] = compound: C1=CC2=C(C=CC(=C2)/C=C\3/C(=O)NC(=NCC4=CC=CS4)S3)N=C1
Procedure, shortened: as §1

[4] = compound: C1=CC2=NC=CN=C2C=C1/C=C/3\C(=O)NC(=O)S3
Procedure, shortened: as §1

[5] = compound: C1=CC=C(C=C1)C2=NC(=C(N2)C3=CC=NC=C3)C4=CC(=C(C=C4)Cl)O
Procedure, shortened: as §1

[6] = compound: C1=CC=C2C(=C1)C3=NNC4=CC=CC(=C43)C2=O
Procedure, shortened: as §1

[7] = compound: C1CCN(C1)C(=O)NC2=CC=CC(=C2)NC3=NC=C(C(=N3)NCCC4=CN=CN4)Br
Procedure, shortened: as §1

[8] = compound: C1CN(CCC1(CC2=CC=C(C=C2)Cl)N)C3=NC=NC4=C3C=CN4
Procedure, shortened: as §1

IRAK-1-4 Inhibitor I = compound: C1COCCN1CCN2C3=CC=CC=C3N=C2NC(=O)C4=CC(=CC=C4)[N+](=O)[O-] [IRAK-1-4 Inhibitor I]
Procedure, shortened: as §1

ibrutinib = compound: C=CC(=O)N1CCC[C@@H](n2nc(-c3ccc(Oc4ccccc4)cc3)c3c(N)ncnc32)C1 [ibrutinib]
Procedure, shortened: as §1

ralimetinib = compound: CC(C)(C)Cn1c(N)nc2ccc(-c3[nH]c(C(C)(C)C)nc3-c3ccc(F)cc3)nc21 [ralimetinib]
Procedure, shortened: as §1

[9] = compound: CC(C)(O)CC(=O)NCCn1ccc2ncnc(Nc3ccc(Oc4cccc(C(F)(F)F)c4)c(Cl)c3)c21
Procedure, shortened: as §1

[10] = compound: CC(C)C1=C2N=C(C=C(N2N=C1)NCC3=CC=CC=C3)NCCCCCCN
Procedure, shortened: as §1

[11] = compound: CC1=C(C=C(C=C1)NC(=O)C2=CC(=CC=C2)C(C)(C)C#N)NC3=CC4=C(C=C3)N=CN(C4=O)C
Procedure, shortened: as §1

[12] = compound: CC1=C(C=C(C=C1)NC(=O)C2=CC(=CC=C2)N(C)C)NC(=O)C3=CC=C(C=C3)O
Procedure, shortened: as §1

[13] = compound: CC(=O)c1cnc2ccc(-c3cc(Cl)c(O)c(Cl)c3)nc2c1N[C@H]1CC[C@H](CN(C)C)CC1
Procedure, shortened: as §1

[14] = compound: CC1=C(C(CC(=O)N1)C2=CC=C(C=C2)C(F)(F)F)C(=O)NC3=C(C=C4C(=C3)C=NN4)F
Procedure, shortened: as §1

[15] = compound: CC1=C(C2=C(C=C1)C(=O)C3=CC=CC=C3N2CCCN)C
Procedure, shortened: as §1

[16] = compound: CC1=CC=C(C=C1)SC2=C3C=C(SC3=CN=C2)C(=O)N
Procedure, shortened: as §1

Measured: log2 fold change

TTLL12 (UniProt V9GY16)
inactive: erlotinib 0.144 | [1] 0.13 | [2] -0.193 | [3] -0.05 | [4] 0.074 | [5] -0.061 | [6] -0.072 | [7] -0.167 | [8] 0.128 | IRAK-1-4 Inhibitor I 0.229 | ibrutinib -0.32 | ralimetinib -0.339 | [9] -0.165 | [10] -0.333 | [11] 0.031 | [12] -0.009

TUBB6 (UniProt Q9BUF5)
inactive: erlotinib 0.039 | [1] 0.051 | [2] -0.002 | [3] 0.017 | [4] 0 | [5] 0.005 | [6] 0.009 | [7] -0.013 | [8] 0.057 | IRAK-1-4 Inhibitor I -0.003 | ibrutinib -0.005 | [13] 0.012 | ralimetinib 0.023 | [9] -0.038 | [10] 0.027 | [14] 0.012 | [15] 0.025 | [11] -0.024 | [12] -0.009 | [16] 0.025

TPM4 isoform 2 (UniProt P67936)
Sequence of UniProt P67936 (P67936 whole entry, looked up): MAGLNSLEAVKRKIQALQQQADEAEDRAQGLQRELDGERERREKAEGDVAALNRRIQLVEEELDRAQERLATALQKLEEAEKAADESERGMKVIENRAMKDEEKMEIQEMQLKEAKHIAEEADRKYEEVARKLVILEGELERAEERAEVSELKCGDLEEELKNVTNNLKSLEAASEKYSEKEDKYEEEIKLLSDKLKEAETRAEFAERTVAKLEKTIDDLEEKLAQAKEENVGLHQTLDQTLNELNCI
inactive: erlotinib -0.06 | [1] 0.011 | [2] -0.048 | [3] 0.067 | [4] 0.002 | [5] 0.024 | [6] -0.016 | [7] 0.016 | [8] -0.015 | IRAK-1-4 Inhibitor I -0.022 | ibrutinib -0.062 | [13] 0.016 | ralimetinib -0.005 | [9] 0.032 | [10] -0.034 | [14] -0.027 | [15] -0.025 | [11] -0.06 | [12] -0.004 | [16] 0

UBL5 (UniProt Q9BZL1)
Sequence of UniProt Q9BZL1 (Q9BZL1 whole entry, looked up): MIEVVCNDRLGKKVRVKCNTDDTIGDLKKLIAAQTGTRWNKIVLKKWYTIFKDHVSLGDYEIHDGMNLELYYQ
inactive: erlotinib 0 | [1] 0.002 | [2] -0.02 | [3] 0.011 | [4] -0.079 | [5] 0 | [6] 0.049 | [7] 0.029 | [8] 0.004 | IRAK-1-4 Inhibitor I -0.062 | ibrutinib 0.052 | ralimetinib -0.029 | [9] 0.04 | [10] -0.003 | [14] -0.056 | [15] 0.032 | [11] 0.038 | [12] 0.037

TJP1 (UniProt G3V1L9)
inactive: erlotinib 0.169 | [1] 0.199 | [2] 0.087 | [3] -0.119 | [4] -0.068 | [5] 0.014 | [6] 0.063 | IRAK-1-4 Inhibitor I 0.047 | ibrutinib 0.024 | ralimetinib 0.075 | [9] -0.014 | [10] -0.025 | [14] -0.041 | [15] 0.022 | [11] -0.017 | [12] -0.041

TPM1 (UniProt H7BYY1)
inactive: erlotinib -0.034 | [1] -0.004 | [2] -0.057 | [3] 0.026 | [4] -0.008 | [5] 0.091 | [6] -0.041 | [7] 0.012 | [8] -0.02 | IRAK-1-4 Inhibitor I -0.071 | ibrutinib -0.002 | [13] -0.018 | ralimetinib -0.035 | [9] 0.068 | [10] 0.037 | [14] -0.027 | [15] 0.023 | [11] -0.045 | [12] 0.039 | [16] -0.034

UBXN2B (UniProt Q14CS0)
inactive: erlotinib -0.008 | [1] -0.079 | [2] 0.073 | [3] -0.045 | [4] -0.01 | [5] -0.062 | [6] 0.149 | [7] -0.04 | [8] -0.046 | IRAK-1-4 Inhibitor I -0.028 | ibrutinib 0.108 | [13] 0.19 | ralimetinib 0.087 | [9] -0.075 | [10] 0.002 | [14] -0.189 | [15] -0.192 | [12] 0.022 | [16] -0.011

TRAPPC9 isoform 2 (UniProt Q96Q05)
Sequence of UniProt Q96Q05 (Q96Q05 whole entry, looked up): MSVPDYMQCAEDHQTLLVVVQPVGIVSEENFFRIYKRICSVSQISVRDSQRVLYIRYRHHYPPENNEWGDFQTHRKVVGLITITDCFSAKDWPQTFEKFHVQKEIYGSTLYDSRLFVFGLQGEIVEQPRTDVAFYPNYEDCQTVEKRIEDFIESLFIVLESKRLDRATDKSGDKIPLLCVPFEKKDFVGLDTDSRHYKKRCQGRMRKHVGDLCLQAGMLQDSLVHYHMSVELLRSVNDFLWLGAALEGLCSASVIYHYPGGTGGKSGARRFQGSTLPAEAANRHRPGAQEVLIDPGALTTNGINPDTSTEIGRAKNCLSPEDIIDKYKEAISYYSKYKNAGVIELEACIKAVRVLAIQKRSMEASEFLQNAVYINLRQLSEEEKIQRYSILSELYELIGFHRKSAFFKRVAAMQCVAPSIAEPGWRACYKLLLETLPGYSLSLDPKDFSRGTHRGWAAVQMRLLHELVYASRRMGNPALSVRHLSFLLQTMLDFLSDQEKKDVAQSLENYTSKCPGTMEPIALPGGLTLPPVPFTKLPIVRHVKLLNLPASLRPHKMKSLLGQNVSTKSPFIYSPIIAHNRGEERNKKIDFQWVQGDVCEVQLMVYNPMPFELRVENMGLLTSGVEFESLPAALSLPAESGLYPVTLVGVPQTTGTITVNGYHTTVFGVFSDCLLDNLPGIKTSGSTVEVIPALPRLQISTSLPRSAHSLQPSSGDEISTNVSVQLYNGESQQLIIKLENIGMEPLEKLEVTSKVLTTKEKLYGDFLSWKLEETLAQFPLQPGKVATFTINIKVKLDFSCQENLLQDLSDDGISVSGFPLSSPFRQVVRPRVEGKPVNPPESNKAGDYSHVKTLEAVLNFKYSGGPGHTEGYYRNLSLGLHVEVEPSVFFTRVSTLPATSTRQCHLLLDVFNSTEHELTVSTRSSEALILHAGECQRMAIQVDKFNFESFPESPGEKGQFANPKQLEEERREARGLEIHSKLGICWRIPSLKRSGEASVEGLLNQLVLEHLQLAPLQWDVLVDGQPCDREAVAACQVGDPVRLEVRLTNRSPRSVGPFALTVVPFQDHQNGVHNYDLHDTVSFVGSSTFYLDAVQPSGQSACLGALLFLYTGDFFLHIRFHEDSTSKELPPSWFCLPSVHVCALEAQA
inactive: erlotinib 0.033 | [1] 0.113 | [2] -0.01 | [3] 0.006 | [4] -0.04 | [5] -0.012 | [6] -0.005 | [7] 0.027 | [8] 0.034 | IRAK-1-4 Inhibitor I 0.027 | ibrutinib 0.003 | [13] 0.019 | ralimetinib 0.055 | [9] -0.025 | [10] -0.003 | [14] -0.043 | [15] -0.023 | [11] 0.02 | [12] -0.016 | [16] -0.001

TTC12 isoform 2 (UniProt Q9H892)
Sequence of UniProt Q9H892 (Q9H892 whole entry, looked up): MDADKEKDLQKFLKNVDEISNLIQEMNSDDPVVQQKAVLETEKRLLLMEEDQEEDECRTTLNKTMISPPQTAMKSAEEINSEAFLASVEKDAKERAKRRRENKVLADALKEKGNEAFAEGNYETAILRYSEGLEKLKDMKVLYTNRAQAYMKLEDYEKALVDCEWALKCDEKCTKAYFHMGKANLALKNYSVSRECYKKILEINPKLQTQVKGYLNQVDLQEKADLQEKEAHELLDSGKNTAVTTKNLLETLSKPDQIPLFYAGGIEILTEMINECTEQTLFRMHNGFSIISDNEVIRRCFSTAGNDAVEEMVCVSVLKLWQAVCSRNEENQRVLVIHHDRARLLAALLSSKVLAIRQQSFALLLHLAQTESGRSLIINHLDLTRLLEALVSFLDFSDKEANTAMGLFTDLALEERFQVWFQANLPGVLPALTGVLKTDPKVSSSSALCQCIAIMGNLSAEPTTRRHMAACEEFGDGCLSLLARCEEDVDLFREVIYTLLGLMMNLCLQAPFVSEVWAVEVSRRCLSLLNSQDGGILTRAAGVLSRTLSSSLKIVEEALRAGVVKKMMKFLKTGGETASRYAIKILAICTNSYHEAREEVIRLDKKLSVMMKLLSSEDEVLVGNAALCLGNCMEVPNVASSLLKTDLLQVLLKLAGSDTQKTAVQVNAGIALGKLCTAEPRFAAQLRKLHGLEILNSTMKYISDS
inactive: erlotinib 0.066 | [1] -0.051 | [2] 0.055 | [3] 0.007 | [4] -0.081 | [5] -0.037 | [6] -0.019 | [7] -0.006 | [8] 0.034 | IRAK-1-4 Inhibitor I 0.231 | ibrutinib -0.002 | [13] -0.073 | ralimetinib 0.053 | [9] 0.128 | [10] -0.032 | [14] -0.049 | [15] -0.042 | [11] 0.037 | [12] -0.14 | [16] -0.003

TFIP11 (UniProt Q9UBB9)
Sequence of UniProt Q9UBB9 (Q9UBB9 whole entry, looked up): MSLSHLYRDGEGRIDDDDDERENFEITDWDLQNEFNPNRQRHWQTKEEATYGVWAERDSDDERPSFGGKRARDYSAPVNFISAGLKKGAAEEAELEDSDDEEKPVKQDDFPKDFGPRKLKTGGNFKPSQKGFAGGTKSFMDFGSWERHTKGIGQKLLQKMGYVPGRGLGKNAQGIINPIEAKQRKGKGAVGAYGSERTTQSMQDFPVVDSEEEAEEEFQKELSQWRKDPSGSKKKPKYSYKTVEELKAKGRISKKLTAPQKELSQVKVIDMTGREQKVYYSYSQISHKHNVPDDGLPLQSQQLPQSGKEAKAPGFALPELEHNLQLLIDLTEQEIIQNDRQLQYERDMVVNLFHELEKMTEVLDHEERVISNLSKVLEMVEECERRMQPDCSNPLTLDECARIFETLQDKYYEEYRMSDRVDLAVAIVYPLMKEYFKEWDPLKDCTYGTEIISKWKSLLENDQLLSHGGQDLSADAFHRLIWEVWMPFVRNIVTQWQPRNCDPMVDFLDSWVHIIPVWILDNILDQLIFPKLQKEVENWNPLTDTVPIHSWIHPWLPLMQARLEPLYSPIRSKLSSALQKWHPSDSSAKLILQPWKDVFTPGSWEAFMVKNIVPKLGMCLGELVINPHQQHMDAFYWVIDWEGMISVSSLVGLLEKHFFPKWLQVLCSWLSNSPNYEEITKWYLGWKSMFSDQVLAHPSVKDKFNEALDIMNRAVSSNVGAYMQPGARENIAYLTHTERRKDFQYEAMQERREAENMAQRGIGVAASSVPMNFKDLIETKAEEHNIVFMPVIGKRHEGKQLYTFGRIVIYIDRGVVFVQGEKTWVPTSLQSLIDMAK
inactive: erlotinib -0.026 | [1] -0.099 | [2] -0.082 | [3] -0.025 | [4] -0.027 | [5] 0.023 | [6] -0.036 | [7] -0.008 | [8] 0.074 | IRAK-1-4 Inhibitor I -0.016 | ibrutinib 0.059 | [13] 0.001 | ralimetinib 0.023 | [9] 0.008 | [10] -0.022 | [14] 0 | [15] -0.034 | [11] 0.016 | [12] 0.031 | [16] -0.003

UCHL5 isoform 3 (UniProt Q9Y5K5)
Sequence of UniProt Q9Y5K5 (Q9Y5K5 whole entry, looked up): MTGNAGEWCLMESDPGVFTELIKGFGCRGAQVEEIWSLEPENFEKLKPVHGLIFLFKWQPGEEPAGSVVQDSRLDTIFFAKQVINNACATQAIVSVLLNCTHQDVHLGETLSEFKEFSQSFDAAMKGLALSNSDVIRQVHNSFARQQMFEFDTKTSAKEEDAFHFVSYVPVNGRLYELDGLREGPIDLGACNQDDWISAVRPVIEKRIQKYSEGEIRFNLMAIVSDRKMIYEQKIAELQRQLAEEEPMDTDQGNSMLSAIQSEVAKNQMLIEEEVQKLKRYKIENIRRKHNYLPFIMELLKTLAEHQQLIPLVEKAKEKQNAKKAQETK
inactive: erlotinib -0.015 | [1] -0.012 | [2] 0.015 | [3] -0.018 | [4] 0.01 | [5] -0.005 | [6] 0.001 | [7] 0 | [8] -0.014 | IRAK-1-4 Inhibitor I -0.018 | ibrutinib 0 | [13] -0.001 | ralimetinib 0.01 | [9] -0.008 | [10] 0.015 | [14] 0.014 | [15] 0.011 | [11] -0.029 | [12] 0.004 | [16] 0.012

TMEM161B (UniProt Q8NDZ6)
inactive: erlotinib 0.051 | [1] -0.08 | [2] -0.017 | [3] 0.174 | [4] 0.007 | [5] -0.068 | [6] -0.133 | [7] 0.052 | [8] -0.01 | IRAK-1-4 Inhibitor I 0.09 | ibrutinib -0.026 | [13] 0.197 | ralimetinib 0 | [9] -0.224 | [10] -0.113 | [14] -0.005 | [11] 0.027 | [12] 0.108 | [16] -0.012

TXNIP (UniProt Q9H3M7)
Sequence of UniProt Q9H3M7 (Q9H3M7 whole entry, looked up): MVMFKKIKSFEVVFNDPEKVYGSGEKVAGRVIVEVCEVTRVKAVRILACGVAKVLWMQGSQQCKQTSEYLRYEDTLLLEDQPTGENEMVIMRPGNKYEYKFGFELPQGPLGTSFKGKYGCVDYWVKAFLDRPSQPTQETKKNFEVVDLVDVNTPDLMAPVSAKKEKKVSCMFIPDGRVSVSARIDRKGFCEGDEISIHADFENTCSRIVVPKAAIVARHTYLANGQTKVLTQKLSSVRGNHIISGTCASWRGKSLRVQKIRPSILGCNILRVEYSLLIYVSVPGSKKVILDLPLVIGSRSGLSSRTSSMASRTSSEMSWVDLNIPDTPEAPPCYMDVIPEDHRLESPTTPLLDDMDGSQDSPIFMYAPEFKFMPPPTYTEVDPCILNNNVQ
inactive: erlotinib 0.036 | [1] -0.165 | [2] -0.057 | [3] -0.045 | [4] -0.001 | [5] -0.003 | [6] 0.048 | [7] -0.042 | [8] 0.017 | IRAK-1-4 Inhibitor I 0.041 | ibrutinib -0.009 | ralimetinib 0.007 | [9] -0.02 | [10] -0.053 | [14] 0.011 | [15] -0.036 | [11] 0.037 | [12] 0.016

TMEM167B (UniProt Q9NRX6)
Sequence of UniProt Q9NRX6 (Q9NRX6 whole entry, looked up): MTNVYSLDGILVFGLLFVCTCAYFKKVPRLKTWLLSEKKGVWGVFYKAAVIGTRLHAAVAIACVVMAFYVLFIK
inactive: erlotinib -0.061 | [1] -0.016 | [2] -0.006 | [3] -0.042 | [4] -0.044 | [5] -0.002 | [6] 0.013 | [7] -0.056 | [8] 0.036 | IRAK-1-4 Inhibitor I -0.014 | ibrutinib 0.019 | [13] -0.02 | ralimetinib 0.015 | [9] 0.001 | [10] -0.02 | [14] -0.058 | [11] 0.021 | [12] 0.035 | [16] -0.033

TUBAL3 (UniProt A6NHL2)
inactive: erlotinib -0.018 | [1] -0.01 | [2] -0.076 | [3] -0.114 | [4] -0.004 | [5] -0.011 | [6] -0.134 | [7] -0.025 | [8] 0.037 | IRAK-1-4 Inhibitor I 0.078 | ibrutinib 0.002 | [13] -0.071 | ralimetinib 0.056 | [9] -0.145 | [10] 0.116 | [14] -0.009 | [15] -0.008 | [12] -0.119 | [16] 0.025

TBC1D8B (UniProt Q0IIM8)
Sequence of UniProt Q0IIM8 (Q0IIM8 whole entry, looked up): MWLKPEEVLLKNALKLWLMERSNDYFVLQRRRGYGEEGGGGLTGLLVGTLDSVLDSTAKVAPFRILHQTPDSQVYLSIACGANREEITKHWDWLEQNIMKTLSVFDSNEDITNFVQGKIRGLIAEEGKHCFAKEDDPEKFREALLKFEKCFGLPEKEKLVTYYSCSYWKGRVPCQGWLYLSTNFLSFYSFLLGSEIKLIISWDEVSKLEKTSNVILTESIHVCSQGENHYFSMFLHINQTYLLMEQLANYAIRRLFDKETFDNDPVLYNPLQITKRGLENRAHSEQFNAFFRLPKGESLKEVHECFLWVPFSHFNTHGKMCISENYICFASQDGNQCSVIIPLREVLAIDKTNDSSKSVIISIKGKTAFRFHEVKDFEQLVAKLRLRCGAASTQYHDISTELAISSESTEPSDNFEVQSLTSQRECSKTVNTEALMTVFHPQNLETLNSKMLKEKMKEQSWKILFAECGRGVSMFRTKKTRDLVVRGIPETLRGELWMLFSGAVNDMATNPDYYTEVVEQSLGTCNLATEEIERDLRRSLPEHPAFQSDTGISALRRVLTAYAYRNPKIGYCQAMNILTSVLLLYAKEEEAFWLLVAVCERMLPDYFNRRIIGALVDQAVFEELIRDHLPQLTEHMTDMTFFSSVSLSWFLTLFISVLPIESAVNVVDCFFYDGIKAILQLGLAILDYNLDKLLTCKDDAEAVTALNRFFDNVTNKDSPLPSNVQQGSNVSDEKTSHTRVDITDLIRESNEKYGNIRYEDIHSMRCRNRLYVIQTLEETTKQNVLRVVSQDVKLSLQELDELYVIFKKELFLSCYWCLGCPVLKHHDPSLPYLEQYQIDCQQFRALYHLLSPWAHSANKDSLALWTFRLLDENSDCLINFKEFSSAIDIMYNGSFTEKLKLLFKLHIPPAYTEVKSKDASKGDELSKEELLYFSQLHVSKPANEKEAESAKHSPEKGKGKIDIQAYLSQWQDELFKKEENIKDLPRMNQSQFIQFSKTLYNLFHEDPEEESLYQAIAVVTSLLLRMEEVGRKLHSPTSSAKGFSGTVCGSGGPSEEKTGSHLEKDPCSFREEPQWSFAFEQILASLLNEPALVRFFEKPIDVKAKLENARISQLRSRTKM
inactive: erlotinib -0.023 | [1] -0.376 | [2] 0.036 | [3] -0.041 | [4] 0 | [5] 0.01 | [6] 0.01 | [7] 0.017 | [8] 0.063 | IRAK-1-4 Inhibitor I 0.001 | ibrutinib 0.044 | [13] -0.039 | ralimetinib -0.049 | [9] -0.017 | [10] 0.031 | [14] -0.072 | [15] 0.006 | [11] 0.016 | [12] -0.056 | [16] -0.051

TNKS (UniProt O95271)
inactive: erlotinib 0.064 | [1] -0.024 | [2] -0.036 | [3] -0.005 | [5] 0.052 | [6] -0.01 | [7] -0.061 | [8] -0.02 | IRAK-1-4 Inhibitor I -0.073 | [13] 0.038 | ralimetinib -0.04 | [9] 0.022 | [10] -0.045 | [14] -0.001 | [15] -0.076 | [11] 0.004 | [12] 0.006 | [16] 0.124
